For the first assay, the system named is P. falciparum NF54-pfs16-GFP late (IV-V) stage gametocytes. Description: relative % inhibition of viable gametocyte number; higher = more gametocytocidal. Conditions: 0.5 µM; stage: late (IV-V) gametocyte; incubation 72 h. The procedure, abridged: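 Early-stage (I/IIa, day 2) or late-stage (day 8) NF54 pfs16-GFP gametocytes were isolated by magnet and plated in 384-well poly-D-lysine imaging plates at 10% parasitaemia and 0.1% haematocrit, with compound in duplicate at 5 or 0.5 µM. After 72 h at 37°C under 5% CO2 and 5% O2, MitoTracker Red was added overnight. Confocal imaging scored elongated GFP objects whose MitoTracker signal passed a cut-off as viable gametocytes. Relative inhibition was normalised against vehicle and positive-control wells on the same plate.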
As for `CCOc1ccc(Nc2ccnc3cc(Cl)ccc23)cc1`, the relative % inhibition was 14.7%.
For the molecule `c1ccc2c(NCCc3c[nH]c4ccccc34)c3ccccc3nc2c1`, the relative % inhibition is -14.3%.
As for `CCOC(=O)C1=C(C)N=c2sc(=Cc3cc(Cl)ccc3O)c(=O)n2C1c1ccc(OC)cc1` (stereo unspecified), the relative % inhibition was 94.5%.
On to `Cc1cc(Nc2ccc(Cl)cc2)n2nc(C(F)(F)F)nc2n1`, for which the relative % inhibition is 7.36%.
Same read-out and setting: for `CC1CC2=C(CC1CNCCCN(C)C)C(C)(C)CCC2` (stereo unspecified) the value was 20.7%.
The same measure, in the same setting: for `O=C(CSc1ccc2nnc(-c3cccc(F)c3)n2n1)Nc1ccc2c(c1)OCO2` the value was 19%; for `COc1ccc(-c2nc3cc(Cc4ccc5[nH]c(-c6ccc(OC)cc6)nc5c4)ccc3[nH]2)cc1`, 17.1%; for `CC(C)(C)CC(C)(C)NCC(O)COc1ccc2c(c1)CCC2` (stereo unspecified), 17.6%.
For `Cc1ccc(Nc2nc(N)c3ccccc3n2)cc1Cl`, the relative % inhibition was found to be 22.5%.
Turning to `COc1ccc(CCn2c(=N)c(C(=O)NCc3cccnc3)cc3c(=O)n4cccc(C)c4nc32)cc1`, the relative % inhibition is -7.36%.
On to `CN1CCN(c2ccc(Nc3c4ccccc4nc4ccccc34)cc2)CC1`, for which the relative % inhibition came to 91.3%.
On the same count and under the same terms, as for `CC(C)(C)c1ccc(C(=O)Nc2nc3ccccc3s2)cc1`, the figure is 6.03%.
In the case of `Oc1c2c(nc3ccccc13)CCCC2`, the relative % inhibition was determined as 26.9%.
In the case of `CCOC(=O)c1ccc2nc(-c3ccccc3)cc(O)c2c1`, the relative % inhibition worked out at 50.6%.
In the case of `Cc1cc(Nc2ccc(C)c(Cl)c2)n2nc(C(F)(F)F)nc2n1`, the relative % inhibition was 13.1%.
Consider `COc1ccc(-c2nonc2NC(=O)c2cccc(C)c2)cc1OC`, for which the relative % inhibition was -13.4%.
The same measure, in the same setting: for `COc1cc(OC)cc(N2C(=O)N(Cc3ccc(C(C)(C)C)cc3)c3ccccc3S2(=O)=O)c1` the value was 4.34%.
Same read-out and setting: as for `O=C(NC1CCCC1)c1ccc(N2CCC(NCc3cccc(C(F)(F)F)c3)CC2)cc1`, the figure is 6.99%.
Regarding `O=C(Nc1ccc(CN2CCOCC2)cc1)c1ccc(-c2ccc(Br)cc2)o1`, the relative % inhibition is 27.9%.
On the same count and under the same terms, for `CN(C)c1ccc(N=Cc2ccc(N3CCOCC3)cc2)cc1` the value was 22.1%; for `CCOc1cc2c(cc1OCC)C(c1cc(OC)c(O)cc1Cl)NCC2` (stereo unspecified), 25.6%; for `COc1cc(C(=O)Nc2nc3c(cc4c5c(cccc53)CC4)s2)cc(OC)c1OC`, 12.4%.
On to `O=C(NC1CCN(Cc2ccccc2)CC1)c1cc(-c2ccncc2)nc2ccc(Cl)cc12`, for which the relative % inhibition was -28.1%.
As to `CCOC(=O)C1(Cc2ccccc2)CCN(Cc2cccc(OC)c2O)CC1`, the relative % inhibition was -5.97%.
Regarding `Cc1ccc(Nc2nc(-c3ccccn3)cs2)cc1`, the relative % inhibition amounted to 95.4%.
On to `COc1ccccc1N1C(=N)SC(=Cc2ccc(OCc3ccccc3F)cc2)C1=O`, for which the relative % inhibition was 32.6%.
The same measure, in the same setting: as for `CCN(CC)CCNc1ccnc2cc(Cl)ccc12`, the figure is 18.2%.
`COc1cc(C(=O)Nc2ccc(-c3nc4ccccc4[nH]3)cc2)cc(OC)c1OC`: the relative % inhibition worked out at 20.5%.
On the same count and under the same terms, as for `COc1ccc(Nc2nc(NN=Cc3ccc(O)cc3)nc(Nc3ccc([N+](=O)[O-])cc3)n2)cc1`, the figure is -4.05%; as for `O=C(NC1CCN(Cc2ccccc2)CC1)c1cc(-c2cccnc2)nc2ccc(Cl)cc12`, -30.4%; as for `CC1=C(CC(=O)c2cccc([N+](=O)[O-])c2)C(=O)c2ccccc2C1=O`, 39.3%.
On the same count and under the same terms, for `CCCc1c(C)nc2ccccc2c1O` the value was 56.5%; for `O=c1nc(C=Cc2ccc(Br)cc2)oc2ccccc12`, 4.47%.
Regarding `FC(F)(F)c1ccc(Nc2nnnc3ccccc23)cc1`, the relative % inhibition turned out to be 25%.
As for `COc1ccc(C2N(C)c3ccccc3N2C)cc1`, the relative % inhibition stood at 17.9%.
Regarding `Cc1ccccc1OCCSc1nc2ccc(NC(=O)c3ccccc3)cc2s1`, the relative % inhibition amounted to 2.82%.
As for `CN1c2ccccc2N(C)C1c1ccc2c(c1)OCO2`, the relative % inhibition is 28.6%.
`CCn1c(CN2CCN(Cc3ccccc3)CC2)nc2cc(NC(=O)c3cccs3)ccc21`: the relative % inhibition was determined as 28.5%.

Still in this assay, the particulars now being: 5 µM; stage: late (IV-V) gametocyte; incubation 72 h.
In the case of `CCOc1ccc(Nc2ccnc3cc(Cl)ccc23)cc1`, the relative % inhibition is 14.7%.
Still for that read-out and setting: for `c1ccc2c(NCCc3c[nH]c4ccccc34)c3ccccc3nc2c1` the value was 29.7%; for `CCOC(=O)C1=C(C)N=c2sc(=Cc3cc(Cl)ccc3O)c(=O)n2C1c1ccc(OC)cc1` (stereo unspecified), 103%.
Still for that read-out and setting: for `Cc1cc(Nc2ccc(Cl)cc2)n2nc(C(F)(F)F)nc2n1` the value was -10.1%; for `CC1CC2=C(CC1CNCCCN(C)C)C(C)(C)CCC2` (stereo unspecified), 85.3%; for `O=C(CSc1ccc2nnc(-c3cccc(F)c3)n2n1)Nc1ccc2c(c1)OCO2`, 32.1%.
Same read-out and setting: for `COc1ccc(-c2nc3cc(Cc4ccc5[nH]c(-c6ccc(OC)cc6)nc5c4)ccc3[nH]2)cc1` the value was 103%.
With `CC(C)(C)CC(C)(C)NCC(O)COc1ccc2c(c1)CCC2` (stereo unspecified), the relative % inhibition worked out at 20.4%.
On to `Cc1ccc(Nc2nc(N)c3ccccc3n2)cc1Cl`, for which the relative % inhibition worked out at 38.4%.
As for `COc1ccc(CCn2c(=N)c(C(=O)NCc3cccnc3)cc3c(=O)n4cccc(C)c4nc32)cc1`, the relative % inhibition was found to be 11.2%.
Consider `CN1CCN(c2ccc(Nc3c4ccccc4nc4ccccc34)cc2)CC1`, for which the relative % inhibition turned out to be 104%.
Consider `CC(C)(C)c1ccc(C(=O)Nc2nc3ccccc3s2)cc1`, for which the relative % inhibition was found to be 2.42%.
Still for that read-out and setting: for `Oc1c2c(nc3ccccc13)CCCC2` the value was 90.8%.
On the same count and under the same terms, for `CCOC(=O)c1ccc2nc(-c3ccccc3)cc(O)c2c1` the value was 102%.
Still for that read-out and setting: as for `Cc1cc(Nc2ccc(C)c(Cl)c2)n2nc(C(F)(F)F)nc2n1`, the figure is -2.09%.
`COc1ccc(-c2nonc2NC(=O)c2cccc(C)c2)cc1OC`: the relative % inhibition was -9.12%.
Still for that read-out and setting: for `COc1cc(OC)cc(N2C(=O)N(Cc3ccc(C(C)(C)C)cc3)c3ccccc3S2(=O)=O)c1` the value was 35.7%; for `O=C(NC1CCCC1)c1ccc(N2CCC(NCc3cccc(C(F)(F)F)c3)CC2)cc1`, 44.5%.
The same measure, in the same setting: as for `O=C(Nc1ccc(CN2CCOCC2)cc1)c1ccc(-c2ccc(Br)cc2)o1`, the figure is 4.05%.
Turning to `CN(C)c1ccc(N=Cc2ccc(N3CCOCC3)cc2)cc1`, the relative % inhibition turned out to be 62%.
As to `CCOc1cc2c(cc1OCC)C(c1cc(OC)c(O)cc1Cl)NCC2` (stereo unspecified), the relative % inhibition worked out at 48.3%.
Turning to `COc1cc(C(=O)Nc2nc3c(cc4c5c(cccc53)CC4)s2)cc(OC)c1OC`, the relative % inhibition is 5.43%.
`O=C(NC1CCN(Cc2ccccc2)CC1)c1cc(-c2ccncc2)nc2ccc(Cl)cc12`: the relative % inhibition is -1.38%.
Take `CCOC(=O)C1(Cc2ccccc2)CCN(Cc2cccc(OC)c2O)CC1`: the relative % inhibition was 22.8%.
On the same count and under the same terms, for `Cc1ccc(Nc2nc(-c3ccccn3)cs2)cc1` the value was 98.4%; for `COc1ccccc1N1C(=N)SC(=Cc2ccc(OCc3ccccc3F)cc2)C1=O`, 69.4%; for `CCN(CC)CCNc1ccnc2cc(Cl)ccc12`, 14.7%.
Take `COc1cc(C(=O)Nc2ccc(-c3nc4ccccc4[nH]3)cc2)cc(OC)c1OC`: the relative % inhibition is 9.54%.
Turning to `COc1ccc(Nc2nc(NN=Cc3ccc(O)cc3)nc(Nc3ccc([N+](=O)[O-])cc3)n2)cc1`, the relative % inhibition was determined as 31.8%.
Same read-out and setting: for `O=C(NC1CCN(Cc2ccccc2)CC1)c1cc(-c2cccnc2)nc2ccc(Cl)cc12` the value was -0.963%; for `CC1=C(CC(=O)c2cccc([N+](=O)[O-])c2)C(=O)c2ccccc2C1=O`, 54.1%; for `CCCc1c(C)nc2ccccc2c1O`, 72.3%.
Regarding `O=c1nc(C=Cc2ccc(Br)cc2)oc2ccccc12`, the relative % inhibition stood at 101%.
The same measure, in the same setting: as for `FC(F)(F)c1ccc(Nc2nnnc3ccccc23)cc1`, the figure is 7.26%.
On the same count and under the same terms, for `COc1ccc(C2N(C)c3ccccc3N2C)cc1` the value was -2.47%; for `Cc1ccccc1OCCSc1nc2ccc(NC(=O)c3ccccc3)cc2s1`, 12.9%.
Same read-out and setting: as for `CN1c2ccccc2N(C)C1c1ccc2c(c1)OCO2`, the figure is -1.98%.
`CCn1c(CN2CCN(Cc3ccccc3)CC2)nc2cc(NC(=O)c3cccs3)ccc21`: the relative % inhibition stood at 50.7%.

Source of the values: the supplement of paper PMC3842684.
